This note sets out measurements from PubChem BioAssay (NCATS).

Inconclusive results are not listed. The source made the active and inactive calls. Unless noted, calls follow the shape of the dose curve; as a rule, active = well fitted curve in the direction sought with a large enough effect; inconclusive = small, poorly fitted or top-dose-only effect, or another doubt; inactive = no such curve, though single readings can be large; an effect the other way counts as inactive or inconclusive.

Test [1] concerns Zika virus NS2B-NS3 protease (unlinked complex). As to the kind of experiment: Primary screen GU Rhodamine qHTS for Zika virus inhibitors: Unlinked NS2B-NS3 protease assay (AID 1347159). Also: % is scaled to controls: 0 for no effect and ±100 for the full control effect; nearly all actives have a fitted effect of over 60% in size. The method in brief:
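Buffer 10 mM Tris-HCl pH 8.0, 0.01% Tween 20. Unlinked protease 25 nM; compound preincubation 15 min, RT, protected from light. Substrate Rhod110, 1.5 microM; ~15% conversion in 15 min.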
A general note: In qHTS, concentration-response curves come from the screen itself.

The test system of test [2] is Zika virus NS2B-NS3 protease (linked construct). Put plainly: Primary screen NINDS Rhodamine qHTS for Zika virus inhibitors (AID 1347160). Also: nearly all actives have a fitted effect of over 55% in size. As to activity change, negative = inhibition: % is scaled to controls: 0 for no effect and ±100 for the full control effect. The essentials: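 Aprotinin served as in-plate control. Conditions: 25 nM linked NS2B-NS3, pH 8.0 Tris buffer, titrated compounds, 15 min preincubation and 15 min reaction with 1.5 microM Rhod110 substrate at room temperature.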

Test [3] can be described thus: Primary qHTS for inhibitors of nuclear receptor binding SET domain protein 2 (NSD2) in an RCH-ACV wild type WT cells (2C) (AID 1645877). Also: nearly all actives have a fitted effect of over 70% in size. Also: potency is read from the fitted curve at half-maximal effect.
In test [4] the target is Glutathione peroxidase 1 (Homo sapiens) (UniProt P07203). As to the kind of experiment: Primary qHTS Assay for Inhibitors of Recombinant Selenoprotein Glutathione Peroxidase 1 (GPX1) (AID 1845191). Also: nearly all actives have a fitted effect of over 65% in size. The method in brief:
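NADPH consumption tracked by fluorescence at 340/450 nm between t=0 and t=15 min, room temperature. Final mix: 10 nM GPX1, 100 nM glutathione reductase, 1 mM GSH, 0.5 mM NADPH, 0.5 mM cumene hydroperoxide, 0.01% BSA; 30 min compound–enzyme preincubation.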

Test [5] is described as follows: Primary fluorescence-based thiol-reactive (MSTI) qHTS assay for identification of artifact compounds. (AID 1845221). Also: nearly all actives have a fitted effect of over 65% in size. Also: potency is read from the fitted curve at half-maximal effect. The essentials:
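Curve-fitted percent inhibition (4-parameter Hill) derived from fluorescence, Ex 525/Em 598 nm, scaled with Acetyl-MSTI and MSTI; 1 h incubation at room temperature.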

Another test has as its system KB-3-1. As to the kind of experiment: Cytotoxic Profiling of Annotated Libraries Using Quantitative High-Throughput Screening (AID 1296008). Also: nearly all actives have a fitted effect of over 60% in size. Also: potency is read from the fitted curve at half-maximal effect. As to max response: % is scaled to controls: 0 for no effect and ±100 for the full control effect. Conditions: Five cell lines viability, CellTiter-Glo ATP luminescence, 48-72 h; max response: stronger effect = lower value. The essentials: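 Cytotoxicity was measured as CellTiter-Glo ATP luminescence, read after 10 min at room temperature. Compound treatment of the cells lasted 48 or 72 hr at 37 degrees Celsius in a qHTS format.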
Background: ATP-based viability assays read luminescence as a measure of living cells.

The next test has as its system HeLa. Put plainly: Primary qHTS to identify gynecologic anti-cancer compounds using libraries of approved drugs and bioactive compounds (AID 1345084). Also: nearly all actives have a fitted effect of over 55% in size. Also: potency is read from the fitted curve at half-maximal effect. Conditions: Gynecologic cancer cell panel viability, ATPlite luminescence, 48 h; series mostly up to 57.5 µM. The method in brief: (§1)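 Cytotoxicity screen measuring ATP content by luciferase luminescence. Each compound is applied at five concentrations for 48 h at 37 C with 5% CO2.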

For a further test, the system named is SKOV3. Described as above. Conditions: Gynecologic cancer cell panel viability, ATPlite luminescence, 48 h; series mostly up to 57.5 µM. The method in brief:
as §1

A further test deals with HACAT. Put plainly: qHTS assay to identify novel small-molecules to repurpose for Merkel cell carcinoma treatment (AID 1296009). Also: nearly all actives have a fitted effect of over 60% in size. Conditions: MCC and control cell lines, CellTiter-Glo viability, 72 h; at 44.8 µM (top of the series) unless noted. The essentials: (§2)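 Cell viability, measured as CellTiter-Glo luminescence, was normalized between DMSO and no-cell wells. The cells had been exposed to 8- or 11-point compound dilutions for 72 hr at 37 degree celsius.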

Test [6] is described as follows: Primary redox qHTS assay for identification of artifact compounds. (AID 1845223).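 Also: 0% = DMSO and 100% = reference compound.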 The essentials: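 Redox-cycling detection via DTT (250 uM final) oxidation coupled to Amplex Red (25 uM)/HRP (250 mU/mL) in HBSS. 15 min preincubation plus 30 min after DTT, room temperature. Ex/Em 525/598 nm; 4-parameter Hill fit against DMSO and 10 uM DA3003.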
In another test the test system is CRL-7250. As to the kind of experiment: qHTS assay to identify novel small-molecules to repurpose for Merkel cell carcinoma treatment (AID 1296009). Also: nearly all actives have a fitted effect of over 60% in size. The note with it: MCC and control cell lines, CellTiter-Glo viability, 72 h; series mostly up to 92 µM. The method in brief: as §2
Test [7] deals with Cytochrome P450 2D6 (Homo sapiens) (UniProt P10635). As to the kind of experiment: Cytochrome P450 family 2 subfamily D member 6 (CYP2D6) small molecule antagonists: luciferase biochemical (cell-free) qHTS assay (AID 1645840; active = well fitted curve in the direction sought with a large enough effect in the repeat runs; an effect the other way counts as inactive or inconclusive; also: % is scaled to controls: 0 for no effect and ±100 for the full control effect; nearly all actives have a fitted effect of over 55% in size). The method in brief:
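P450-Glo CYP2D6 system: proluciferin substrate converted by enzyme to luciferin, read by luminescence proportional to activity. Enzyme-substrate mix with compound 10 min at room temperature, then NADPH regeneration 1 h before detection reagent.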

Test [8] has as its target Cytochrome P450 2C9 (Homo sapiens) (UniProt P11712). Put plainly: Cytochrome P450 family 2 subfamily C member 9 (CYP2C9) small molecule antagonists: luciferase biochemical (cell-free) qHTS assay (AID 1645842; active = well fitted curve in the direction sought with a large enough effect in the repeat runs; an effect the other way counts as inactive or inconclusive; also: potency is read from the fitted curve at half-maximal effect; nearly all actives have a fitted effect of over 55% in size). The essentials: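 P450-Glo CYP2C9 system: proluciferin substrate with enzyme in mix containing 0.4% BSA, 10 min at room temperature, then NADPH regeneration solution added and incubated 1 h at 37C. Detection reagent stopped reaction; luminescence read after 20 min as RLU.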

The nature of test [9]: Cytotoxicity counterscreen for inhibitors of SARS-CoV-2 cell entry (AID 1645845; calls by dose curve; also: % is scaled to controls: 0 for no effect and ±100 for the full control effect; nearly all actives have a fitted effect of over 50% in size). The essentials: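 ATP-content luminescence (ATPLite 1step, 15 min RT) read after 48 h compound exposure of Expi293F cells stably expressing human ACE2; normalized to cells-only wells and media-only wells.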
(In general: Counterscreens check selectivity or assay interference.)

Test [10] in a line: Primary qHTS to identify inhibitors of SARS-CoV-2 cell entry (AID 1645846; calls by dose curve; also: nearly all actives have a fitted effect of over 45% in size). Conditions: activity change, negative = inhibition: at 57.1 µM (top of the series) unless noted. The method in brief:
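Inhibition of spike-mediated entry was scored in human ACE2-transfected Expi293F cells. Particles were MLV-pseudotyped with Wuhan-Hu-1 S carrying a 19-aa C-terminal deletion; signal was luciferase after two days, scaled between spike PP and fusion-protein-free PP.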

Test [11] in a line: qHTS drug screen for cell cycle checkpoint inhibitors in PARPi-resistant BRCA-mutant ovarian cancer cell lines. (AID 1963452; calls by dose curve). Conditions: PEO1/OlaR viability, CellTiter-Glo luminescence, 96 h, stronger effect = lower value. The essentials: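 PEO1, PEO4 and PEO1/OlaR ovarian cancer cells, 600 per well, exposed 96 h at 37C to a dilution series. Viability read by CellTiter-Glo luminescence, normalized to DMSO and empty wells; activity summarized as Z-AUC.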

The nature of test [12]: qHTS Assay for Lipid Storage Modulators (AID 1519; calls by dose curve; as to activity change, negative = inhibition: % is scaled to controls: 0 for no effect and ±100 for the full control effect). Conditions: Drosophila S3 cells, BODIPY lipid droplet/cell ratio, laser cytometry, cells loaded with oleic acid. The essentials: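 Cells seeded at 5,000 per well were treated with compounds over a concentration series and loaded with oleic acid (400 uM, as added). Lipid droplet fluorescence (488 nm excitation, 500-530 nm channel) was read by laser-scanning cytometry and normalized to 20 uM Triacsin C.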

Sequence of Glutathione peroxidase 1 (Homo sapiens) (P07203 whole entry, looked up): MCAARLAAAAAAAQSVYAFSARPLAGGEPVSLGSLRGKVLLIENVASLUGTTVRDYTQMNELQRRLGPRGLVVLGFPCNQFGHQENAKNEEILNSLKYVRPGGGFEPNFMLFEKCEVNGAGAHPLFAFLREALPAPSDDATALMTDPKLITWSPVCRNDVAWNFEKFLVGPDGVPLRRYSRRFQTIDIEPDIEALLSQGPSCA
Sequence of Cytochrome P450 2D6 (Homo sapiens) (P10635 whole entry, looked up): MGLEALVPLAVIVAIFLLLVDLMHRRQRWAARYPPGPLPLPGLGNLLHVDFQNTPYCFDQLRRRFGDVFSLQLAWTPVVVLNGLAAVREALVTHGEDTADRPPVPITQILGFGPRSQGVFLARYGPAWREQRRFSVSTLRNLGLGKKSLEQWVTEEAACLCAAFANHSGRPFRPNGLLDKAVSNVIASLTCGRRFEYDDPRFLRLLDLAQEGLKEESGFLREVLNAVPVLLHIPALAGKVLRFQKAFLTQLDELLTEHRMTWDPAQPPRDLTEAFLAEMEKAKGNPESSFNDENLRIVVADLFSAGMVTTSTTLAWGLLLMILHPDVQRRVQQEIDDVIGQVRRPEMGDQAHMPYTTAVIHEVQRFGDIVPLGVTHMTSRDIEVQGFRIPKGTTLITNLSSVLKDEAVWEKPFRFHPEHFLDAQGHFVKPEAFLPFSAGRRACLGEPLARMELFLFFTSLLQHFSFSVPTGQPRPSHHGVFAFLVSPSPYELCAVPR
Sequence of Cytochrome P450 2C9 (Homo sapiens) (P11712 whole entry, looked up): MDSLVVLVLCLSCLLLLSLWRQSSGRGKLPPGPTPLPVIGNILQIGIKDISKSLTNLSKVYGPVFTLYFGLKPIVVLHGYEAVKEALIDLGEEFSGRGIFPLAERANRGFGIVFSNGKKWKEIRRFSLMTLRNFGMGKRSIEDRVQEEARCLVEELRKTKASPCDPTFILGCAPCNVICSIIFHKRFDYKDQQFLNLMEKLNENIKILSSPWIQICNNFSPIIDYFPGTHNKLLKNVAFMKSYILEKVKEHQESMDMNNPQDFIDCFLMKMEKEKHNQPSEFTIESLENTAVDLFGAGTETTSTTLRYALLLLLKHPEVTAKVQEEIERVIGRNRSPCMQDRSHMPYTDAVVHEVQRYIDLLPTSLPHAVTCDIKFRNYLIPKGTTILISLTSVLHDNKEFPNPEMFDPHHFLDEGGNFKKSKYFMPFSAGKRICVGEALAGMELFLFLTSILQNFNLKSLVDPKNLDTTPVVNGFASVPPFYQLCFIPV

On to `CO[C@H]1[C@@H](O)[C@@H](C)O[C@@H](O[C@@H]2C=C3C(OC(C)=O)CC4(O)C(CC[C@]5(C)[C@@H](C6=CC(=O)OC6)CC[C@]45O)[C@@]3(C)CC2)[C@@H]1O` (stereo not given in full), for which the Potency entry in [1], in test [2], in test [4] and in [5] was “inactive” each time. Moreover, the Potency in test [3] is 85.8 nM (active); in the test with KB-3-1, 385 nM (active); with HeLa it was 501 nM (active); with SKOV3, 282 nM (active).

In the case of `C/C=C1/CN2CC[C@]34C(=Nc5ccc(OC)cc53)C2C[C@@H]1C4(CO)C(=O)OC` (stereo not given in full), the Potency entry (in test [1]; in [2]; in [3]; in test [4]; in the test with HeLa; with SKOV3) was “inactive” in each case. In addition, the max response with KB-3-1 is 0.853% (inactive). In addition, the compound was called inactive with HACAT.

For the compound `CCC(C)/C=C(C)/C=C/C1=CC2=C(Cl)C(=O)C(C)(OC(C)=O)C(=O)C2=CO1` (stereo not given), the Potency result (in [4]; in the test with HeLa; in the test with SKOV3) was “inactive” each time. Also, in [5], the Potency was 1.31 µM (active). The max response with KB-3-1 is -15.5% (inactive).

Regarding `COc1ccc2c3c4n(c2c1)[C@@H](C=C(C)C)OOC(C)(C)C[C@@H]4N1C(=O)[C@@H]2CCCN2C(=O)[C@]1(O)[C@H]3OCC=C(C)C`, the Potency result (in test [1]; in test [2]; in [4]; in [6]; in the test on CRL-7250; in the test on HeLa) was “inactive” each time. Besides, in the test with SKOV3, the Potency result is “inactive”. Further, in the test on KB-3-1, the max response is 8.3% (inactive).

Consider `CC(=O)N1N=C(c2ccc(N)cc2)c2cc3c(cc2C[C@H]1C)OCO3`, for which the Potency result in test [1], in test [2], in [7], in [9], in [3] and in test [4] was “inactive” in each case. Also, the Potency result with HeLa and in the test with SKOV3 was “inactive” in each case. Further, in [8], the Potency is 12 µM (active). For the same compound, the activity change, negative = inhibition in test [10] is -4.19%. In addition, the Z-AUC was 0.45 (inactive) in test [11], 0.452 in test [11] (measured here: PEO1 parental Z-AUC) and 0.412 in test [11] (measured here: PEO4 Z-AUC). Also, in the test on KB-3-1, the max response was 6.29% (inactive).

`C=CCN1CCC2(C)c3cc(O)ccc3C[C@H]1[C@H]2C`: the activity change, negative = inhibition in [12] (at 57.5 µM (top of the series)) is -8.46% (inactive). In addition, the max response is 25.8% in test [12] (measured here: cell count channel max response), 17% in test [12] (measured here: lipid channel max response) and 1.41% (inactive) in the test with KB-3-1. Moreover, the Potency entry (in [1]; in test [2]; in test [6]; in the test with HeLa; in the test on SKOV3) was “inactive” in each case.

For the compound `CO[C@@H]1[C@H](O)[C@@H](O[C@@H]2C[C@H]3CC[C@@H]4C(CC[C@]5(C)[C@@H](C6=CC(=O)OC6)CC[C@]45O)[C@@]3(C)[C@H](O)C2)O[C@H](C)[C@@H]1O` (stereo not given in full), the Potency entry in test [1], in test [4] and in [5] was “inactive” each time. Moreover, the Potency in test [3] is 159 nM (active); with KB-3-1, 448 nM (active); with HeLa, 199 nM (active); in the test with SKOV3 it was 251 nM (active).

With `C/C=C(/C)C1C=CC2CC(C)CC(C)C2C1/C(O)=C1\C(=O)NC(CC(C)(O)C(=O)O)C1=O` (stereo not given), the max response in the test with KB-3-1 is 4.77% (inactive). The Potency result in the test with CRL-7250, with HeLa and with SKOV3 was “inactive” throughout.

For the compound `C#CCO[C@H]1CN2CCC1CC2`, the Potency result (in test [2]; in test [3]; in [4]; in [6]; in the test with HeLa; with SKOV3) was “inactive” each time. In addition, the max response with KB-3-1 is 2.91% (inactive).
